This passage reports outcome and Potency results from PubChem BioAssay (NCATS).

Molecules are shown by their SMILES. Records with an inconclusive call do not appear. Entries that show only a call come without a potency. Activity calls are given as the source filed them. Unless noted, the call rests on the fitted dose curve; in most records, active means well fitted curve in the direction sought with a large enough effect; inconclusive means small, poorly fitted or top-dose-only effect, or another doubt; inactive means no such curve, though single readings can be large; an effect the other way counts as inactive or inconclusive. Where a SMILES comes first, the peptide text is derived from it. Bridges are numbered along the chain shown (N, C = ends). [ ]: non-standard residue; d: D form. hArg = N=C(N)NCCCC[C@H](N)C(=O)O; Mpa = O=C(O)CCS

Chain of Estrogen receptor (Homo sapiens) (P03372 whole entry, looked up): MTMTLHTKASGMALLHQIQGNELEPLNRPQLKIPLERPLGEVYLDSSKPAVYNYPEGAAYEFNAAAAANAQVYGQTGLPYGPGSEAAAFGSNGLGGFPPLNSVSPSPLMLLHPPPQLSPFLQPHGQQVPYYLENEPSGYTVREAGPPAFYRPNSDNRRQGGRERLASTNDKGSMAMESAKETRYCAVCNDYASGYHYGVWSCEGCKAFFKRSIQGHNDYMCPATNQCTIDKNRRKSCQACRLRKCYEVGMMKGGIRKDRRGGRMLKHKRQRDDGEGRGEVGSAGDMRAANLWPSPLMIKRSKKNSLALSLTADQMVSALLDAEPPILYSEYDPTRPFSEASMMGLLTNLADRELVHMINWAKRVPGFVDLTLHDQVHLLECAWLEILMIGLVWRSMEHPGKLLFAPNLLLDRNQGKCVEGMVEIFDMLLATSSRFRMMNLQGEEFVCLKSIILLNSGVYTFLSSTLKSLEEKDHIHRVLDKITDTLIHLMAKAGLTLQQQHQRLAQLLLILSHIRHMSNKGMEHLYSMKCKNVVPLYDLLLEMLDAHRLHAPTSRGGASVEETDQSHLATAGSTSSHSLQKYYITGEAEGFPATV
Chain of Ubiquitin carboxyl-terminal hydrolase 1 (Homo sapiens) (O94782 whole entry, looked up): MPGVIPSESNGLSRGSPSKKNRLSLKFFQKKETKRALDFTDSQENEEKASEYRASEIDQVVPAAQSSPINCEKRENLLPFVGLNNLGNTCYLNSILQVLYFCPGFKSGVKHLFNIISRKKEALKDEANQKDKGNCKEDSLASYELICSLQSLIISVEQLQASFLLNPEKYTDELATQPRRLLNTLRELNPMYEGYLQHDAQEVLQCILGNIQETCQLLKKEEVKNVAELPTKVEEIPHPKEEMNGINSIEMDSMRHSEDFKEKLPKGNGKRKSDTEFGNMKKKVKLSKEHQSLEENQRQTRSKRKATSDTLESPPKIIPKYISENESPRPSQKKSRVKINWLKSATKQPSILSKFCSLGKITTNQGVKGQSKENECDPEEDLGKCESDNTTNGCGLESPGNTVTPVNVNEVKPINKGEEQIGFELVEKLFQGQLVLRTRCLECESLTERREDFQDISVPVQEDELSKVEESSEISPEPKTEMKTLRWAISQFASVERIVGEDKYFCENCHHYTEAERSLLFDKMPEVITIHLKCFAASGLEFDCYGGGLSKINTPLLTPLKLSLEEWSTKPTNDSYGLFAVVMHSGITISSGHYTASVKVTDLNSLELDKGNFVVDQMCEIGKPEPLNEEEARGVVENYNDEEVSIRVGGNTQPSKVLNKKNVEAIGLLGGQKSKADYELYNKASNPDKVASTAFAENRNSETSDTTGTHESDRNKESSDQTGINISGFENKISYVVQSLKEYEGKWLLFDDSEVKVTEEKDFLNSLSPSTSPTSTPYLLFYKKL
Chain of ATP-dependent 6-phosphofructokinase (Trypanosoma brucei brucei) (O15648 whole entry, looked up): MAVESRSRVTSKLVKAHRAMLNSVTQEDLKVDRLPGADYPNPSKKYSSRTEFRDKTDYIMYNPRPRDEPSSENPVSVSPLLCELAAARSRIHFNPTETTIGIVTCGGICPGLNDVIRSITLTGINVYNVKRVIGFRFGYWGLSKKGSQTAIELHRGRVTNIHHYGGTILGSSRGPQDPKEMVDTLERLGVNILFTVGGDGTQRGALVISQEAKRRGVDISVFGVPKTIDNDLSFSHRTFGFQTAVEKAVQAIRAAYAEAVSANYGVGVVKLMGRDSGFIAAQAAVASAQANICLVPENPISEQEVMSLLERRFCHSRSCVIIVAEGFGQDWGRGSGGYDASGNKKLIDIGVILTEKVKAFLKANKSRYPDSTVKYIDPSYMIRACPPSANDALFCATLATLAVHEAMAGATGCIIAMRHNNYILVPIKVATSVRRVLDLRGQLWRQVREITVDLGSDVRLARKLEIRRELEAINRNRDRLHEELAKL

For the first assay, the target named is ATP-dependent 6-phosphofructokinase (Trypanosoma brucei brucei) (UniProt O15648). Put plainly: qHTS Assay to Find Inhibitors of T. brucei phosphofructokinase: hit validation (AID 492961).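 Further: luminescence reports ADP formed as PFK phosphorylates fructose-6-phosphate with ATP.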 The conditions noted are these: T. brucei PFK, ADP-Glo luminescence; series mostly up to 51.4 µM. The gist of the method:
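Reaction: 0.1 M triethanolamine pH 8.0, 5 mM MgCl2, F6P 0.5 mM, ATP 0.1 mM, PFK 1.25 nM, 45 min RT. Read-out: ADP-Glo luminescence. Analysis: concentration-response fits, classed by r2 and efficacy.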
(In qHTS, concentration-response curves come from the screen itself.)
For the molecule `Cc1ccc(C(C)C)c(O)c1`, the molecule was classed as inactive.
With `COC(=O)c1ccc(O)cc1`, the call was inactive.
On the same count and under the same terms, the value for `O=C1c2ccccc2S(=O)(=O)N1CCCCN1CCN(c2ncccn2)CC1` was “inactive”; that for `O=C(NCN1CCOCC1)c1cnccn1` was “inactive”; that for `CCCCCCCCCCCCCCCCCCO` was “inactive”.
On to `C[C@@H](N)C(=O)O`, for which the molecule was classed as inactive.
As to `OC[C@@H](O)[C@@H](O)[C@H](O)[C@H](O)CO`, the call was inactive.
For the molecule `CN(C(=O)c1c(O)c2ccccc2n(C)c1=O)c1ccccc1`, the call was inactive.
Turning to `O=C(OOC(=O)c1ccccc1)c1ccccc1`, the result was inactive.

The next assay addresses Ubiquitin carboxyl-terminal hydrolase 1 (Homo sapiens) (UniProt O94782). The assay can be described thus: Inhibitors of USP1/UAF1: Pilot qHTS (AID 504865). Further: nearly all actives have a fitted effect of over 35% in size. Further: potency means the concentration at half of the fitted maximal effect. The conditions noted are these: purified USP1/UAF1, Ub-rhodamine cleavage fluorescence; series mostly up to 114 µM. The gist of the method:
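In 50mM HEPES pH 7.8 containing 0.5mM EDTA, 1mM TCEP, 0.1 mg/ml BSA and 0.01% Tween-20, 1nM USP1/UAF1 is exposed to compound for 15 min, then Ub-Rho (150nM final) is added and fluorescence is read over time.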
`CNc1c2c(nn1C)CCCC2`: the Potency entry was “inactive”.
For `Nc1ncnc2c1ncn2[C@@H]1O[C@H](COP(=O)(O)O)[C@@H](O)[C@H]1O`, the Potency result was “inactive”.
As to `C[C@@H]1O[C@@H](OC[C@H]2O[C@@H](Oc3c(-c4ccc(O)c(O)c4)oc4cc(O)cc(O)c4c3=O)[C@H](O)[C@@H](O)[C@@H]2O)[C@H](O)[C@H](O)[C@H]1O`, the Potency entry is “inactive”.
Turning to `Cc1cccc(C)c1NC(=O)CC12CCCN1CCC2`, the Potency entry is “inactive”.
For the molecule `Cc1ccc(C(C)C)c(O)c1`, the Potency result is “inactive”.
For `CC(=O)N(CC(O)CO)c1c(I)c(C(=O)NCC(O)CO)c(I)c(C(=O)NCC(O)CO)c1I` (stereo unspecified), the Potency result was “inactive”.
On the same count and under the same terms, with `COC(=O)c1ccc(O)cc1` the entry was “inactive”; with `CC(=O)N[C@@H](Cc1ccc(O)cc1)C(=O)O`, “inactive”; with `O=C(O)c1ccc[n+]([O-])c1`, “inactive”.
Consider `CNCc1ccccc1`, for which the Potency entry was “inactive”.
With `O=C(O)c1ccccc1OP(=O)(O)O`, the Potency result is “inactive”.
Regarding `NS(=O)(=O)c1cc(C2(O)NC(=O)c3ccccc32)ccc1Cl` (stereo unspecified), the Potency result was “inactive”.
Same read-out and setting: with `Cc1cccc(Nc2ccccc2C(=O)O)c1C` the entry was “inactive”.
As to `NC(=O)c1ccc([N+](=O)[O-])cc1Cl`, the Potency result is “inactive”.
Regarding `NC(=O)[C@@H]1CSSCCC(=O)N[C@@H](CCCCN=C(N)N)C(=O)NCC(=O)N[C@@H](CC(=O)O)C(=O)N[C@@H](Cc2c[nH]c3ccccc23)C(=O)N2CCC[C@H]2C(=O)N1` ([Mpa][hArg]GDWPC-NH2; disulfide 1-7), the Potency result was “inactive”.
With `O=C(O)c1ccccc1C(=O)Nc1ccc(S(=O)(=O)Nc2nccs2)cc1`, the Potency entry is “inactive”.
Consider `O=C1c2ccccc2S(=O)(=O)N1CCCCN1CCN(c2ncccn2)CC1`, for which the Potency entry was “inactive”.
For the molecule `CCc1nnc(NS(=O)(=O)c2ccc(N)cc2)s1`, the Potency result was “inactive”.
Consider `O=C(O)Cn1c(C(=O)Nc2nc(-c3ccccc3Cl)cs2)cc2ccccc21`, for which the Potency is 79.4 µM (active).
In the case of `CC(C)c1cc2c(cc1S(=O)(=O)O)[C@@]1(C)CCC[C@@](C)(C(=O)O)[C@@H]1CC2`, the Potency entry is “inactive”.
Regarding `O=C(NCN1CCOCC1)c1cnccn1`, the Potency result is “inactive”.
`CN1CCCN=C1COC(=O)C(O)(c1ccccc1)C1CCCCC1` (stereo unspecified): the Potency result was “inactive”.
For the molecule `CCCCCCCCCCCCCCCCCCO`, the Potency result was “inactive”.
With `Cc1ccsc1C(=CCCN1CCC[C@@H](C(=O)O)C1)c1sccc1C`, the Potency entry was “inactive”.
Same read-out and setting: with `C[C@@H](N)C(=O)O` the entry was “inactive”; with `OC[C@@H](O)[C@@H](O)[C@H](O)[C@H](O)CO`, “inactive”.
With `O=c1[nH]cnc2nc[nH]c12`, the Potency result was “inactive”.
For the molecule `Cn1c(=O)c2c(ncn2CCO)n(C)c1=O`, the Potency entry is “inactive”.
Same read-out and setting: with `CN(C(=O)c1c(O)c2ccccc2n(C)c1=O)c1ccccc1` the entry was “inactive”; with `Cc1cc(NC(=O)C2=C(O)c3ccccc3S(=O)(=O)N2C)no1`, “inactive”; with `CC(CSC(=O)c1ccccc1)C(=O)N1C[C@@H](Sc2ccccc2)C[C@H]1C(=O)O` (stereo partly specified), “inactive”.
With `COc1ccccc1OCC(O)CO` (stereo unspecified), the Potency entry was “inactive”.
On to `NS(=O)(=O)c1ccc(C(=O)O)cc1`, for which the Potency entry was “inactive”.
On the same count and under the same terms, with `CC(O)CCCCn1c(=O)c2c(ncn2C)n(C)c1=O` (stereo unspecified) the entry was “inactive”.
In the case of `Cc1c(C)c2c(c(C)c1OC(=O)c1cccnc1)CC[C@@](C)(CCC[C@H](C)CCC[C@H](C)CCCC(C)C)O2`, the Potency entry was “inactive”.
On the same count and under the same terms, the value for `O=C(OOC(=O)c1ccccc1)c1ccccc1` was “inactive”; that for `C[N+]1(C)CCCC(OC(=O)C(O)(c2ccccc2)c2ccccc2)C1` (stereo unspecified) was “inactive”.

The target of the next assay is DNA dC->dU-editing enzyme APOBEC-3G (Homo sapiens) (UniProt Q9HC16). Put plainly: qHTS for inhibitors of Vif-A3G interactions: Validation (AID 588379). The conditions noted are these: Vif-A3G protein interaction assay; series mostly up to 46.1 µM. The gist of the method: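 HeLa cells stably expressing Vif and A3G-eYFP, 700 cells/well, incubated overnight at 37 deg C, then exposed to compound overnight at 37 deg C. Inhibition of Vif-mediated degradation read as increased yellow fluorescence (Ex 488/Em 500-530) by laser-scanning cytometry.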
Chain of DNA dC->dU-editing enzyme APOBEC-3G (Homo sapiens) (Q9HC16 whole entry, looked up): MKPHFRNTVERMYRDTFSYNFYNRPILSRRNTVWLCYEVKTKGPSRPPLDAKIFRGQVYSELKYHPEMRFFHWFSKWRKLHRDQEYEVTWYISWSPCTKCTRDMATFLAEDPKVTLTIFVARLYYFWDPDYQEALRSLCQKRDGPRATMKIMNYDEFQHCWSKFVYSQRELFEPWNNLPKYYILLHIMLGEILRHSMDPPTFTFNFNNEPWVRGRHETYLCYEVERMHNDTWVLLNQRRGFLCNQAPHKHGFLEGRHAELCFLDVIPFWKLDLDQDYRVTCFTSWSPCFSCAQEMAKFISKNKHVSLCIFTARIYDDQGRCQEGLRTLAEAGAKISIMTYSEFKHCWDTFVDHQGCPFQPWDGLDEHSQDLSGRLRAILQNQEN
For the molecule `O=C1c2ccccc2S(=O)(=O)N1CCCCN1CCN(c2ncccn2)CC1`, the outcome was inactive.
In the case of `C[C@@H](N)C(=O)O`, the molecule was classed as inactive.
Consider `CN(C(=O)c1c(O)c2ccccc2n(C)c1=O)c1ccccc1`, for which the result was inactive.

A further assay deals with Estrogen receptor (Homo sapiens) (UniProt P03372). The assay can be described thus: qHTS assay for small molecule antagonists of estrogen receptor alpha signaling (AID 588513; active means well fitted curve in the direction sought with a large enough effect in the signal ratio, with a control signal flat, not every such curve was filed as active; the % refers to the signal ratio). The conditions noted are these: ER-alpha-UAS-bla HEK293, beta-lactamase ratio, antagonist mode; series mostly up to 76.9 µM. The gist of the method:
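Fluorescence from CCF4 substrate after 2 h at room temperature gave reporter activity; cells had been exposed to compound and 0.5nM 17-beta-estradiol for 18 h at 37 C. Hill-equation fitting yielded IC50 and maximal response.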
Consider `Cc1ccc(C(C)C)c(O)c1`, for which the result was inactive.
Turning to `CCCCCCCCCCCCCCCCCCO`, the result was inactive.
Turning to `O=C(OOC(=O)c1ccccc1)c1ccccc1`, the outcome was inactive.

The target is the same in the next assay. Put plainly: qHTS assay for small molecule agonists of estrogen receptor alpha signaling (AID 588514; calls by dose curve; further: nearly all actives have a fitted effect of over 70% in size). The conditions noted are these: ER-alpha-UAS-bla HEK293, beta-lactamase ratio, 18 h, percent of full estradiol response, vehicle zero; series mostly up to 76.8 µM. The gist of the method: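 Reporter-gene assay. […] controls beta-lactamase in HEK 293 GripTite cells; after 18 hrs with compound, CCF4 substrate is added for 2 hrs and fluorescence is read.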
Consider `COC(=O)c1ccc(O)cc1`, for which the result was inactive.
With `CCCCCCCCCCCCCCCCCCO`, the result was inactive.
Still for that read-out and setting: the value for `OC[C@@H](O)[C@@H](O)[C@H](O)[C@H](O)CO` was “inactive”.
As to `O=C(OOC(=O)c1ccccc1)c1ccccc1`, the result was inactive.
